Experimental data taken from PubChem BioAssay AID2690 (NMMLSC, 2010).
The campaign covered roughly 330,000 compounds. About 590 (0.18%) were called active.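 How the source made its calls: active means superoxide response under a set limit, about three screen SD below normal (cut at about 65% in these data); inactive means the rest.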 What follows is part of a selection rich in actives, with near analogues and random picks from the rest.

Assay: yeast aging ROS inhibitors as calorie-restriction mimetics – HTS, primary screen (AID 2690);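 further: yeast aged for seven days with compound at 30 °C before DHE staining; 100% = average MFI of all compound-treated wells on the plate with controls excluded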
Settings: S. cerevisiae aged cells, superoxide DHE fluorescence; at 10 µM; hits give low values

Structure (SMILES)	superoxide response (% of plate mean)
O=[N+]([O-])/C(N=Nc1ccccc1)=N\Nc1ccccc1	102% (inactive)
CCOC(=O)NNC(=O)c1ccc(Cl)cc1	96.8% (inactive)
COc1ccc(OC)c(NC(=O)Cc2cccs2)c1	102% (inactive)
COc1ccc2[nH]c(=O)c(CNc3ccc(C)c(C)c3)cc2c1	96.3% (inactive)
NS(=O)(=O)c1ccc(NC(=O)/C=C/c2ccccc2Cl)cc1	92.5% (inactive)
C=CCn1c(SCc2ccccc2)nc2c1c(=O)[nH]c(=O)n2C	102% (inactive)
C/C(CC(=O)NC(C)c1ccccc1)=N\NC(N)=S (stereo not drawn)	105% (inactive)
O=C(Cn1nnc(-c2ccccc2)n1)N/N=C/c1ccc(-c2ccc(Cl)cc2)o1	92.1% (inactive)
CCn1nccc1C(=O)Nc1ccc(S(=O)(=O)NC23CC4CC(CC(C4)C2)C3)cc1	114% (inactive)
CC1(C)CC[C@@]2(C(=O)O)C(C1)C1=CCC3[C@@]4(C)CC[C@H](O)C(C)(C)C4CC[C@@]3(C)[C@]1(C)C[C@H]2O (stereo partly drawn)	88% (inactive)
COC(=O)CNc1nc(Cl)nc(N2CCC(C)CC2)n1	51% (active)
CN(C)c1ccc(/C=N\S(=O)(=O)c2ccccc2)cc1	64.7% (active)
O=c1c2cc([N+](=O)[O-])ccc2nc2n1CCC2	108% (inactive)
Cc1nc([N+](=O)[O-])cn1CC(=O)Nc1ccc(Cl)cc1	104% (inactive)
COc1ccc(-c2c(-c3cc(OC)cc(OC)c3)n(C)c3ccc(-c4ccn[nH]4)cc23)cc1	87% (inactive)
O=C(O)CC/C(=N\NC(=O)c1ccc(F)cc1)c1ccc(Br)cc1	97.4% (inactive)
Cc1ccc2cccc(S(=O)(=O)N3CCN(c4ccccc4F)CC3)c2n1	61.4% (active)
O=C(CSc1nc2[nH]c(=O)[nH]c(=O)c2s1)Nc1cccc(F)c1	94.1% (inactive)
O=C(NNC(=O)c1cc(S(=O)(=O)N2CCCCC2)ccc1Cl)c1ccccc1O	95.4% (inactive)
CC(=O)c1ccc(N2CCN(C(=O)c3ccc4nc[nH]c4c3)CC2)cc1	112% (inactive)
Cc1cccc(CN2CCC(CNC(=O)Nc3ccc(F)c(Cl)c3)CC2)c1	92.6% (inactive)
Cc1ccc(-c2cc(C(=O)NC3CCN(Cc4ccccc4)CC3)c3ccccc3n2)cc1	107% (inactive)
COc1ccc(C(C)C)cc1S(=O)(=O)Nc1ncn[nH]1	87.8% (inactive)
O=C(Nc1c(Cl)cccc1Cl)C1CCC1	111% (inactive)

Structure (SMILES)	superoxide response (% of plate mean)
O=C(CCS(=O)(=O)c1ccc2c(c1)NC(=O)CS2)NCc1ccccc1Cl	110% (inactive)
COc1ccc(C(=O)Nc2ccc(C3(C#N)CCCC3)cc2)cc1OC	87.6% (inactive)
Cc1cc(=O)n(C)c(=O)n1CCCNc1ccccc1	84.6% (inactive)
O=C(CSCc1ccccc1)Nc1ccccc1	42.6% (active)
O=C(Nc1ccccc1N1CCCC1)c1ccc2ccccc2c1	59% (active)
CC(C)Oc1ccc(C(=O)Nc2cc(=O)n(C)c(=O)n2C)cc1	99.9% (inactive)
CCC(=O)N(C)C(c1ccccc1Cl)c1nnnn1-c1c(C)cccc1C (stereo not drawn)	107% (inactive)
Cn1c(Nc2ccccc2)cc(=O)n(C)c1=O	33.4% (active)
CCCCCCn1cc(C(=O)O)c(=O)c2cc(F)c(N3CCCCC3)cc21	91.2% (inactive)
Cc1ccc(-c2noc(CNC(=O)c3ccoc3C)n2)cc1	85% (inactive)
COc1cc(-c2nnn(CC(=O)NCc3ccccc3)n2)cc(OC)c1OC	65.3% (active)
COc1ccc(/C=C/CN2CCCC(C(=O)c3cc(F)ccc3F)C2)cc1 (stereo not drawn)	100% (inactive)
COC(=O)CNC(=O)c1ccc(OC2CCN(C(=O)C3CC3)CC2)cc1	64% (active)
C/C(CC(=O)NC(C)(C)C)=N\NC(=O)c1ccco1	92.3% (inactive)
COc1ccc(CNC(=O)Cc2ccc(-c3ccccc3)cc2)cc1OC	98.2% (inactive)
Cc1ccc(-c2nn(C(C)(C)C)c3ncnc(N)c23)cc1	55.4% (active)
CC(=O)c1c(C)c[nH]c1C	90.3% (inactive)
Cc1ccc(-c2nc(CS(=O)CC(=O)NC3CCCC3)c(C)o2)cc1 (stereo not drawn)	108% (inactive)
Cn1c(CSCC(=O)Nc2ccccc2)nnc1SCc1ccccc1	118% (inactive)
COc1ccc(C2=Nc3cc(C)ccc3OC2)cc1	99.1% (inactive)
O=C(OC1CCCCC1=O)c1cccc(S(=O)(=O)NCc2ccccc2)c1 (stereo not drawn)	91.2% (inactive)
CCc1ccccc1NC(=O)CN(C)C(=O)c1cc(C2CC2)nn1-c1ccccc1	117% (inactive)
NS(=O)(=O)c1ccc(CCNC(=O)CN2C(=O)c3ccccc3S2(=O)=O)cc1	111% (inactive)
COc1cc(NC(=O)C2=C(C)OCCS2)c(Cl)cc1C(=O)NCCN1CCN(C)CC1	99.2% (inactive)
